Activity calls are given as the source filed them. Unless noted, the rule behind the calls is not given here.
Test: Pseudomonas biofilm growth suppression – PAO1 strain, BacTiter-Glo luminescence, LB-PBS, primary screen (AID 1144)
Details: P. aeruginosa PAO1 biofilm, 12 h, higher = more signal
With `Cc1ccc(S[C@]2(C(=O)NCCCN(C)C)CC(=O)N(Cc3cc(C(F)(F)F)cc(C(F)(F)F)c3)[C@@H]2c2ccc(CO)cc2)cc1` the z-score was -0.617 (inactive).
In the case of `CCCC[C@H]1OB(O)C[C@H]2C1=C(COC)Cn1c(=O)n(-c3ccccc3)c(=O)n12`, the z-score was -0.549 (inactive).
In the case of `COc1ccc(/C=C/C=O)cc1`, the z-score was -0.577 (inactive).
With `NC(=O)NCC#Cc1ccc2c(c1)[C@]1(C(=O)N2)[C@H](c2ccccc2OCCO)N2[C@H](c3ccccc3)[C@H](c3ccccc3)OC(=O)[C@H]2[C@@H]1C(=O)Nc1nc2ccccc2s1` the z-score was -1.39 (inactive).
In the case of `C=CCC(OC(C)=O)[C@@H]1[C@@H](N(Cc2ccc(-c3ccccc3)cc2)C(=O)c2ccc(-c3ccccc3)cc2)c2cc(OCCCO)ccc2N1C(=O)Cc1ccc2ccccc2c1` (stereo partly drawn), the z-score was -0.0138 (inactive).
With `Cc1ccc(N2C(=O)c3ccccc3[C@@H](C(=O)NC3CC3)[C@@H]2c2ccc(CO)cc2)nc1` the z-score was -0.754 (inactive).
For `COCCCNC(=O)[C@@]1(C)c2ccccc2C(=O)N(C(C)C)[C@H]1c1ccc(CO)cc1`, the z-score was 0.0334 (inactive).
In the case of `COC(=O)[C@@]1(Cc2ccc(OC)cc2)[C@@H]2C(=CC(=O)[C@H]2CC(=O)C(=O)N2CCCC2)CN1C(=O)c1ccccc1`, the z-score was 0.745 (inactive).
With `C=C(COC)/C(=C/C[C@@H](OC(=O)c1ccncc1)c1ccc(CO)o1)c1cc(C(=O)OC)ccc1OC` the z-score was -0.985 (inactive).
For `NC(=O)NCC#Cc1ccc2c(c1)[C@]1(C(=O)N2)[C@H](C(=O)Nc2nc3ccccc3s2)[C@H]2C(=O)O[C@H](c3ccccc3)[C@H](c3ccccc3)N2[C@@H]1c1ccccc1OCCO`, the z-score was -1.22 (inactive).
With `COc1ccc(C(=O)Nc2ccc(CN3C(=O)[C@]4(O[C@H](CCO)[C@@H]([Si](C)(C)c5ccc(OC)cc5)[C@@H]4C)c4ccccc43)cc2)cc1` the z-score was -0.925 (inactive).
With `COc1cc2c(cc1OC)CN(C(=O)[C@@H]1[C@H]3C(=O)O[C@H](c4ccccc4)[C@H](c4ccccc4)N3[C@H](c3ccc(O)cc3)[C@@]13C(=O)Nc1ccccc13)CC2` the z-score was -1.07 (inactive).
For `[N-]=[N+]=Nc1ccccc1[C@@H]1OC(c2ccc(OCCCO)cc2)=N[C@]1(CCS(=O)(=O)c1ccccc1)C(N)=O`, the z-score was 0.378 (inactive).
In the case of `COC(=O)[C@@]1(Cc2ccc(F)cc2)[C@H]2c3cc(C(=O)N4CCCC4)n(CCCNc4ncc(C(F)(F)F)cc4Cl)c3C[C@H]2CN1C(=O)c1ccccc1`, the z-score was -0.0456 (inactive).
For `[N-]=[N+]=Nc1ccccc1[C@@H]1OC(c2ccc(OCCCO)cc2)=N[C@]1(Cc1ccccc1)C(=O)N1CCOCC1`, the z-score was 0.617 (inactive).
In the case of `C=CCC(OC(C)=O)[C@@H]1[C@@H](N(Cc2ccc(-c3ccccc3)cc2)C(=O)Cc2ccc(OC)cc2)c2cc(OCCCO)ccc2N1C(=O)Cc1ccc2ccccc2c1` (stereo partly drawn), the z-score was 0.294 (inactive).
With `CC1(C)C2C=C(C(O)C3C=CC4C(=O)NC(=O)C4N3Nc3ccc(Cl)cc3Cl)C[C@@H]1C2` (stereo partly drawn) the z-score was -0.418 (inactive).
For `CO[C@H]1O[C@H](CO)[C@@H](OC(=O)Nc2cccc(F)c2)[C@H](OC(=O)Nc2ccccc2)[C@@H]1OC(=O)Nc1ccccc1`, the z-score was -0.125 (inactive).
In the case of `COc1ccc(C(O)C2C=CC3C(=O)N(Cc4ccccc4)C(=O)C3N2n2cnnc2)cc1OCc1ccccc1` (stereo not drawn), the z-score was -2.01 (inactive).
In the case of `COC(=O)[C@@]1(Cc2ccc(OC)cc2)[C@H]2c3cc(C(=O)N4CCCC4)n(Cc4ccc(C)c(F)c4F)c3C[C@H]2CN1C(=O)c1ccccc1`, the z-score was 0.605 (inactive).
In the case of `CC(=O)NCCCC[C@@H]1NC(=O)[C@H]2C[C@@H](C(=O)NCCCCCCNC(=O)CS)[C@@H](c3ccc(O)cc3)N2C1=O`, the z-score was -0.619 (inactive).
In the case of `COCCOC(=O)N1C(=O)[C@@]2(c3cc(C#CC4(O)CCCCCC4)ccc31)[C@H](c1ccc(OCCO)cc1)N1[C@H](c3ccccc3)[C@H](c3ccccc3)OC(=O)[C@H]1[C@@H]2C(=O)N1CCN(c2ncccn2)CC1`, the z-score was 0.517 (inactive).
For `CCCCCN1CC=CC23O[C@@H]4/C=C\CCC(C)OC(=O)C4[C@H]2C(=O)N(C(C)CO)[C@@H]3C1=O` (stereo partly drawn), the z-score was -0.818 (inactive).
With `COc1ccc(C#Cc2ccc3c(c2)[C@]2(C(=O)N3)[C@H](C(=O)NC[C@H](O)c3ccccc3)[C@H]3C(=O)O[C@H](c4ccccc4)[C@H](c4ccccc4)N3[C@@H]2c2ccc(O)cc2)cc1` the z-score was -1.1 (inactive).
In the case of `COc1ccc(C#Cc2ccc3c(c2)[C@]2(C(=O)N3)[C@H](c3ccccc3OCCO)N3[C@H](c4ccccc4)[C@H](c4ccccc4)OC(=O)[C@H]3[C@@H]2C(=O)Nc2nc3ccccc3s2)cc1`, the z-score was -0.726 (inactive).
With `CN1C(=O)C2C=CC(C(O)c3ccco3)N(Nc3ccccc3)C2C1=O` (stereo not drawn) the z-score was -0.197 (inactive).

Test: basal CRE-LacZ reporter activity in PC12 – cell-based, unstimulated, primary screen (AID 1145)
Details: no forskolin, luminescence, 4.5 h, higher = more signal, called active from +8 up or from −8 down
For `COCCOC(=O)N1C(=O)[C@@]2(c3cc(C#CCC(C(=O)OC)C(=O)OC)ccc31)[C@H](c1ccccc1OCCO)N1[C@H](c3ccccc3)[C@H](c3ccccc3)OC(=O)[C@H]1[C@@H]2C(=O)N1CCN(c2ncccn2)CC1`, the z-score was -0.479 (inactive).
With `C=CCC(OC(C)=O)[C@@H]1[C@@H](N(Cc2ccc(-c3ccccc3)cc2)C(=O)c2cccc3ccccc23)c2cc(OCCCO)ccc2N1C(=O)c1ccc(-c2ccccc2)cc1` (stereo partly drawn) the z-score was 0.6 (inactive).
In the case of `O=C(NCCO)C1=C[C@H](Oc2ccccc2I)[C@@H](O)[C@H](N(Cc2ccco2)C(=O)Cc2ccccc2)C1`, the z-score was -0.78 (inactive).
For `C#C[C@H](O[Si](C#Cc1ccc(Oc2ccccc2)cc1)(C(C)C)C(C)C)c1ccccc1`, the z-score was 0.498 (inactive).
With `CC1CC/C=C\[C@H]2OC34C=CCN(Cc5ccccc5)C(=O)[C@H]3N(CCCO)C(=O)[C@@H]4C2C(=O)O1` (stereo partly drawn) the z-score was -0.0778 (inactive).
In the case of `CCOC(=O)C[C@H]1[C@H](OC(=O)c2ccc(C(=O)c3ccccc3)cc2)[C@@H](NC(=O)c2ccccc2)c2cc(OCCCO)ccc2N1C(=O)Cc1ccc(OC)cc1`, the z-score was 2.75 (inactive).
With `CC(C)CNC(=O)[C@@]1(Cc2ccccc2I)c2ccccc2C(=O)N(C2CCCCC2)[C@H]1c1ccc(CO)cc1` the z-score was -0.206 (inactive).
In the case of `Cc1ccc(S[C@]2(C(=O)NCCCN(C)C)CC(=O)N(Cc3ccccc3C(F)(F)F)[C@@H]2c2ccc(CO)cc2)cc1`, the z-score was -0.295 (inactive).
For `C=CC[C@]1(C(=O)NCCCOC)N=C(c2ccc(OCCCO)cc2)O[C@H]1c1ccccc1CN=[N+]=[N-]`, the z-score was 1.49 (inactive).
For `Cc1ccc(S[C@]2(C(=O)NCCCN(C)C)CC(=O)N(Cc3cc(C(F)(F)F)cc(C(F)(F)F)c3)[C@@H]2c2ccc(CO)cc2)cc1`, the z-score was -0.152 (inactive).
With `CCCC[C@H]1OB(O)C[C@H]2C1=C(COC)Cn1c(=O)n(-c3ccccc3)c(=O)n12` the z-score was -0.327 (inactive).
In the case of `COc1ccc(/C=C/C=O)cc1`, the z-score was 0.209 (inactive).
For `NC(=O)NCC#Cc1ccc2c(c1)[C@]1(C(=O)N2)[C@H](c2ccccc2OCCO)N2[C@H](c3ccccc3)[C@H](c3ccccc3)OC(=O)[C@H]2[C@@H]1C(=O)Nc1nc2ccccc2s1`, the z-score was -0.0784 (inactive).
For `C=CCC(OC(C)=O)[C@@H]1[C@@H](N(Cc2ccc(-c3ccccc3)cc2)C(=O)c2ccc(-c3ccccc3)cc2)c2cc(OCCCO)ccc2N1C(=O)Cc1ccc2ccccc2c1` (stereo partly drawn), the z-score was 0.208 (inactive).
For `Cc1ccc(N2C(=O)c3ccccc3[C@@H](C(=O)NC3CC3)[C@@H]2c2ccc(CO)cc2)nc1`, the z-score was -0.062 (inactive).
For `COCCCNC(=O)[C@@]1(C)c2ccccc2C(=O)N(C(C)C)[C@H]1c1ccc(CO)cc1`, the z-score was 0.234 (inactive).
In the case of `COC(=O)[C@@]1(Cc2ccc(OC)cc2)[C@@H]2C(=CC(=O)[C@H]2CC(=O)C(=O)N2CCCC2)CN1C(=O)c1ccccc1`, the z-score was -0.754 (inactive).
In the case of `C=C(COC)/C(=C/C[C@@H](OC(=O)c1ccncc1)c1ccc(CO)o1)c1cc(C(=O)OC)ccc1OC`, the z-score was 0.904 (inactive).
For `NC(=O)NCC#Cc1ccc2c(c1)[C@]1(C(=O)N2)[C@H](C(=O)Nc2nc3ccccc3s2)[C@H]2C(=O)O[C@H](c3ccccc3)[C@H](c3ccccc3)N2[C@@H]1c1ccccc1OCCO`, the z-score was 0.0776 (inactive).
For `COc1ccc(C(=O)Nc2ccc(CN3C(=O)[C@]4(O[C@H](CCO)[C@@H]([Si](C)(C)c5ccc(OC)cc5)[C@@H]4C)c4ccccc43)cc2)cc1`, the z-score was 8.84 (active).
For `COc1cc2c(cc1OC)CN(C(=O)[C@@H]1[C@H]3C(=O)O[C@H](c4ccccc4)[C@H](c4ccccc4)N3[C@H](c3ccc(O)cc3)[C@@]13C(=O)Nc1ccccc13)CC2`, the z-score was 0.685 (inactive).
With `[N-]=[N+]=Nc1ccccc1[C@@H]1OC(c2ccc(OCCCO)cc2)=N[C@]1(CCS(=O)(=O)c1ccccc1)C(N)=O` the z-score was 0.218 (inactive).
With `COC(=O)[C@@]1(Cc2ccc(F)cc2)[C@H]2c3cc(C(=O)N4CCCC4)n(CCCNc4ncc(C(F)(F)F)cc4Cl)c3C[C@H]2CN1C(=O)c1ccccc1` the z-score was 1.74 (inactive).
With `[N-]=[N+]=Nc1ccccc1[C@@H]1OC(c2ccc(OCCCO)cc2)=N[C@]1(Cc1ccccc1)C(=O)N1CCOCC1` the z-score was 1.56 (inactive).
With `C=CCC(OC(C)=O)[C@@H]1[C@@H](N(Cc2ccc(-c3ccccc3)cc2)C(=O)Cc2ccc(OC)cc2)c2cc(OCCCO)ccc2N1C(=O)Cc1ccc2ccccc2c1` (stereo partly drawn) the z-score was 0.745 (inactive).
For `CC1(C)C2C=C(C(O)C3C=CC4C(=O)NC(=O)C4N3Nc3ccc(Cl)cc3Cl)C[C@@H]1C2` (stereo partly drawn), the z-score was 1.19 (inactive).
With `CO[C@H]1O[C@H](CO)[C@@H](OC(=O)Nc2cccc(F)c2)[C@H](OC(=O)Nc2ccccc2)[C@@H]1OC(=O)Nc1ccccc1` the z-score was -0.459 (inactive).

— PubChem BioAssay
